Results filed as inconclusive are left out. Activity calls are given as the source filed them. Calls come from the whole dose curve; as a rule, active = well fitted curve in the direction sought with a large enough effect; inconclusive = small, poorly fitted or top-dose-only effect, or another doubt; inactive = no such curve, though single readings can be large; an effect the other way counts as inactive or inconclusive.
What was measured:
[1] = Cellular Toxicity (caspase-3) Jurkat (AID 655); conditions: Jurkat caspase-3 activation, luminescence, DMSO = 0%, tamoxifen = 100%; series mostly up to 92.2 µM;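 note: cells exposed to compound for 16 h at 37 °C before reading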
Summary of the method: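 Luminescent Caspase-Glo 3/7 read-out (20 min, room temperature) after 16 h compound treatment at 37 C of 5000 Jurkat cells per well. AC50 derived by Hill-equation fitting, scaled between DMSO basal and 100 uM tamoxifen stimulation.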

[2] = Cellular Toxicity (caspase-3) HUV-EC-C (AID 656); conditions: HUV-EC-C cells, caspase-3 activation (apoptosis), vehicle = 0, 100 µM tamoxifen = 100%; series mostly up to 92.2 µM
Summary of the method: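 Luminescent Caspase-Glo 3/7 readout after 16 h, 37 °C compound exposure of HUV-EC-C endothelial cells, 1000 per well, complete medium. AC50 derived by Hill fitting, with DMSO as baseline and 100 uM tamoxifen as full activation.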

[3] = Cellular Toxicity (caspase-3) SHSY5Y (AID 657); conditions: SH-SY5Y caspase-3 activation, DMSO zero, 10 µM staurosporine = 100%; series mostly up to 91.7 µM
Summary of the method: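 Luminescent Caspase-Glo 3/7 read-out, 1 hr room temperature, follows 16 hours of compound treatment of SH-SY5Y cells at 37 °C. Normalization: DMSO basal, 10 uM staurosporine as 100%; AC50 values from Hill-equation concentration-response fits.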

[4] = Cellular Toxicity (caspase-3) BJ (AID 658); conditions: BJ fibroblasts, luminescence, normalized: DMSO 0%, staurosporine 100%; series mostly up to 91.7 µM
Summary of the method: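 Luminescent aminoluciferin-substrate cleavage reports caspase 3/7 activity in normal human BJ fibroblasts after 16 hr compound exposure at 37 °C. Normalized to DMSO (basal) and 10 uM staurosporine (100%); AC50 from Hill fit of concentration-response.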

[5] = Cellular Toxicity (caspase-3) MRC-5 (AID 659); conditions: MRC-5 cells, luminescence, normalized: DMSO 0%, 10 µM staurosporine 100%; series mostly up to 91.7 µM
Summary of the method: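 Luminescence from caspase-cleaved aminoluciferin substrate (Caspase-Glo 3/7, 1 hr RT) reports caspase 3/7 activity in MRC-5 lung fibroblasts after 16 hr compound exposure. Normalized to DMSO basal and 10 uM staurosporine as 100%; AC50 from Hill fits.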

[6] = Cellular Toxicity (caspase-3) Mesangial (AID 660); conditions: mesangial cells, normalized: DMSO 0%, 100 µM tamoxifen 100%; series mostly up to 91.7 µM;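 note: cells exposed to compound for 16 h before the caspase read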
Summary of the method: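 Human renal glomerular mesangial cells (1000/well) were treated with compounds for 16 h at 37 °C in complete medium, then caspase 3/7 activity was read by Caspase-Glo luminescence. Data were normalized to DMSO and 100 uM tamoxifen; AC50 from Hill fits.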

[7] = Cellular Toxicity (caspase-3) SK-N-SH (AID 661); conditions: SK-N-SH caspase-3 activation, qHTS, DMSO as zero, staurosporine as full; series mostly up to 91.7 µM
Summary of the method: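 SK-N-SH human neuroblastoma cells (1500/well) were treated with compounds for 16 hr at 37 °C in complete medium; caspase 3/7 activity was read by Caspase-Glo luminescence. AC50 came from Hill fits of data normalized to DMSO and 10 uM staurosporine.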

[8] = Cellular Toxicity (caspase-3) H-4-II-E (AID 663); conditions: H-4-II-E rat hepatoma, scaled: DMSO 0%, 100 µM tamoxifen 100%; series mostly up to 92.2 µM;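 note: cells exposed to compound for 16 hr before readout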
Summary of the method: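 Luminescence from caspase-cleaved aminoluciferin substrate, read 20 min after reagent addition, reports caspase 3/7 activation in rat H-4-II-E cells after 16 hr compound exposure. Normalized to DMSO (basal) and 100 uM tamoxifen (100%); AC50 from Hill fits.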

[9] = Cellular Toxicity (caspase-3) Hek293 (AID 664); conditions: HEK293 caspase-3 activation, DMSO = 0%, 100 µM tamoxifen = 100%; series mostly up to 92.2 µM;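 note: cells exposed to compound for 16 h at 37 °C before readout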
Summary of the method: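 HEK293 cells were exposed to compounds in complete medium for 16 hr at 37 °C, then caspase-3/7 activity was read by Caspase-Glo 3/7 luminescence after 20 min at room temperature. Data normalized to DMSO and 100 uM tamoxifen; AC50 from Hill fits.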

[10] = Cellular Toxicity (caspase-3) N2a (AID 665); conditions: N2a cells, luminescence, normalized: DMSO 0%, 10 µM staurosporine 100%; series mostly up to 92.2 µM;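 note: compound exposure lasted 16 h at 37 °C before readout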
Summary of the method: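 Mouse N2a neuroblastoma cells (1500/well) were treated with compounds for 16 h at 37 °C, then caspase-3/7 activity was read by Caspase-Glo luminescence after 1 h at room temperature. Data were normalized to DMSO and 10 uM staurosporine; AC50 from Hill fits.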

Measured: outcome

Cc1cc(O)c2c(c1)C(=O)c1cccc(O)c1C2=O
inactive: [1] | [2] | [3] | [4] | [5] | [6] | [7] | [8] | [9] | [10]

Reference: PubChem BioAssay (NCATS)
